Common to all, as to design: scale not given: direction of the effect not stated beside the values
Test [1] concerns the target Protein translocase subunit SecA (Escherichia coli (strain K12)) (UniProt P10408). As to the kind of experiment: Assay to Identify E. coli SecA ATPase Inhibitors. Format: functional. As to conditions: 30 µM.
Test [2] addresses T1, Ubiquitin-activating enzyme e1, putative (Leishmania donovani (strain BPK282A1)) (UniProt E9BSI1).
T1 sequence (whole entry): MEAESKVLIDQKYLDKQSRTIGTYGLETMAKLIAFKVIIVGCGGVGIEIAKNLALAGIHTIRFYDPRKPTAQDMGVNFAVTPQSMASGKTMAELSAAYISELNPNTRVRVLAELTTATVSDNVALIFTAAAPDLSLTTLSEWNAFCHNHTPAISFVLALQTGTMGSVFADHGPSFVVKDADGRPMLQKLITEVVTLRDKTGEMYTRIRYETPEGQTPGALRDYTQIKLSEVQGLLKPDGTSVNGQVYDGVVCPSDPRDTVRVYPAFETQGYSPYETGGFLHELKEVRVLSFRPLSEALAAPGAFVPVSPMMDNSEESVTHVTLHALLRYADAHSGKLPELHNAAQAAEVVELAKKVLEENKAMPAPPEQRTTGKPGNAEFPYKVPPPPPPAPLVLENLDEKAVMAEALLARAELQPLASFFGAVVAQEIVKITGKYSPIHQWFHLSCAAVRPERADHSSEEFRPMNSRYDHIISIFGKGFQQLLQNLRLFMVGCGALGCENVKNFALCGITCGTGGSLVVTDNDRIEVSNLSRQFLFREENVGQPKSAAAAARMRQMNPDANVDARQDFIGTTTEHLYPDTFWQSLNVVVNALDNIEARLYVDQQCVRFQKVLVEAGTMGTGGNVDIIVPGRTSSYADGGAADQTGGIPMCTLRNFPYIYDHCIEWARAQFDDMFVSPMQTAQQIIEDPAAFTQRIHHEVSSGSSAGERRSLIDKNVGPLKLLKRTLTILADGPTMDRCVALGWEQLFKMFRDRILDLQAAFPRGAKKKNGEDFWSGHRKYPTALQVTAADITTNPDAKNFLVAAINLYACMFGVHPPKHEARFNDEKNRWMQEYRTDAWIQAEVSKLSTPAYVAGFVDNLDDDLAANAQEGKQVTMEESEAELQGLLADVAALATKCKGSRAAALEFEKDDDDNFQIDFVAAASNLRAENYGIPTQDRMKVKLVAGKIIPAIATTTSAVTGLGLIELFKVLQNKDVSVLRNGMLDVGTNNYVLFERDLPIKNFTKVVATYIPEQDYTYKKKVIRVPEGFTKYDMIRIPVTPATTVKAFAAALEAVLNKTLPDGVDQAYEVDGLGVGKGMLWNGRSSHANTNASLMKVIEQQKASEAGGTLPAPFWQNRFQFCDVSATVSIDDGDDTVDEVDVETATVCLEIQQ
The experiment in a line: Leishmania donovani Ubiquitin Activating Enzyme (LdE1). The note with it: 30 µM. Type of test: functional.

Test [3] deals with Sialic acid-binding Ig-like lectin 9 (Homo sapiens) (UniProt Q9Y336). As to the kind of experiment: Hs-Siglec9 ALPHAscreen SOP 20170721. The note with it: 10 µM. (Bead proximity is the source of the signal in Alpha formats.)
The next test concerns Trypanosoma cruzi. The experiment in a line: Trypanosoma cruzi phosphomannomutase and mannose-1-phosphate guanylyltransferase assay. Type of test: functional. As to conditions: 10 µM.
The target of test [4] is T2, Arginase-2, mitochondrial (Homo sapiens) (UniProt P78540).
T2 sequence (whole entry): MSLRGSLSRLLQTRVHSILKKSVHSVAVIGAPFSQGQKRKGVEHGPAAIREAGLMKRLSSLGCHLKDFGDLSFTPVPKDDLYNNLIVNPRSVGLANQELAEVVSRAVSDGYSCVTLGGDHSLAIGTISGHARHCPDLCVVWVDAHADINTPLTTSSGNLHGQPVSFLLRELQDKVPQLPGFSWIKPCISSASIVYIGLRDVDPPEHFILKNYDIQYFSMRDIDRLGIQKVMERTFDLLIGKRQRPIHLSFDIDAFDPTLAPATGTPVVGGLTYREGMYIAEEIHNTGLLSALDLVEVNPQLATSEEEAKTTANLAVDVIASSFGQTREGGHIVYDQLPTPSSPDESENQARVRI
The experiment in a line: in vitro enzyme assay to detect the production of urea directly proportional to the activity of Arginase II. Further: in the data most compounds retested in dose-response had high values. Format: functional. The note with it: 33.3 µM.

Test [5] deals with T3, Proteasome subunit beta (Trypanosoma cruzi) (UniProt O96673).
T3 sequence (whole entry): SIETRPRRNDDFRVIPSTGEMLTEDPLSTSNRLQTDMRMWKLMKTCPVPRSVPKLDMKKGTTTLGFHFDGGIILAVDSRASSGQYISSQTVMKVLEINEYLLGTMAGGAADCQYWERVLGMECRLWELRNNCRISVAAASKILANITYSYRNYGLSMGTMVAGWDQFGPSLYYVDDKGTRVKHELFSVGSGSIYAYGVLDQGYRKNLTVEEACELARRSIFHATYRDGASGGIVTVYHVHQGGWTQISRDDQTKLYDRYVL
The experiment in a line: Trypanosoma cruzi proteasome chymotrypsin-like activity (TcProtChymo) assay. Further: in the data most compounds retested in dose-response had high values. As to conditions: 9.37 µM. Type of test: functional.

The species named for a further test is Homo sapiens. The experiment in a line: To identify inhibition of the IFN signalling (Jak-Stat) pathway via expression of an eGFP reporter gene under the control of an IFN-stimulated response element (ISRE) containing MxA promoter. Format: functional. The note with it: 30 µM.
Test [6] deals with T4, Tyrosyl-tRNA synthetase, putative (Trypanosoma cruzi (strain CL Brener)) (UniProt Q4DSP6).
T4 sequence (whole entry): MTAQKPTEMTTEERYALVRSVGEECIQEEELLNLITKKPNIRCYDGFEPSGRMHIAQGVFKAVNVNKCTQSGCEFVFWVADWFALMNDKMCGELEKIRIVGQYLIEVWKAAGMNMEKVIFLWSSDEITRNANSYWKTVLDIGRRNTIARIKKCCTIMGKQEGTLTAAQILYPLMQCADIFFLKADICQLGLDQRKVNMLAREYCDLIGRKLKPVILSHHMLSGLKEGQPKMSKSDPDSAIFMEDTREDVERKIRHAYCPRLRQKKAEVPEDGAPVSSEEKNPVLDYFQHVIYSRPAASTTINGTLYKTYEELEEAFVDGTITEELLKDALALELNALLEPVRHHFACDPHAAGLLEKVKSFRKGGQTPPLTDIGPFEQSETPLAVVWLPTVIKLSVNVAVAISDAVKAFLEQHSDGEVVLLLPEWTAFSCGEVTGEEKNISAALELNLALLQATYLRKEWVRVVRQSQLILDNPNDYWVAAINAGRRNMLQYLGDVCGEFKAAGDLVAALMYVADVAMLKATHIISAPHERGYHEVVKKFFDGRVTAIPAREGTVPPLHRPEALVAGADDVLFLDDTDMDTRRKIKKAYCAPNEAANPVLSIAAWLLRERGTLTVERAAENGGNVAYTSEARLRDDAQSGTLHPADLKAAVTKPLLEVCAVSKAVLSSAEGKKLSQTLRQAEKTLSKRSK
As to the kind of experiment: Trypanosoma cruzi tyrosyl tRNA synthetase (TcYRS) _High Tyrosine SOP. Further: in the data most compounds retested in dose-response had high values. Type of test: functional. The note with it: 30 µM.

The target of test [7] is T4, Tyrosyl-tRNA synthetase, putative (Trypanosoma cruzi (strain CL Brener)). The experiment in a line: Trypanosoma cruzi tyrosyl tRNA synthetase (TcYRS) SOP. Type of test: functional. The note with it: 30 µM.
In test [8] the target is Chromo domain-containing protein 1 (Saccharomyces cerevisiae (strain ATCC 204508 / S288c) (Baker's yeast)) (UniProt P32657). The experiment in a line: ScCHD-1 Enzyme Inhibition Assay. Further: in the data most compounds retested in dose-response had high values. The note with it: 30 µM. Type of test: functional.

For some assays here: Results with a measured potency or affinity are listed apart.

Sequence of Chromo domain-containing protein 1 (Saccharomyces cerevisiae (strain ATCC 204508 / S288c) (Baker's yeast)) (P32657 whole entry, the tested form may be a part): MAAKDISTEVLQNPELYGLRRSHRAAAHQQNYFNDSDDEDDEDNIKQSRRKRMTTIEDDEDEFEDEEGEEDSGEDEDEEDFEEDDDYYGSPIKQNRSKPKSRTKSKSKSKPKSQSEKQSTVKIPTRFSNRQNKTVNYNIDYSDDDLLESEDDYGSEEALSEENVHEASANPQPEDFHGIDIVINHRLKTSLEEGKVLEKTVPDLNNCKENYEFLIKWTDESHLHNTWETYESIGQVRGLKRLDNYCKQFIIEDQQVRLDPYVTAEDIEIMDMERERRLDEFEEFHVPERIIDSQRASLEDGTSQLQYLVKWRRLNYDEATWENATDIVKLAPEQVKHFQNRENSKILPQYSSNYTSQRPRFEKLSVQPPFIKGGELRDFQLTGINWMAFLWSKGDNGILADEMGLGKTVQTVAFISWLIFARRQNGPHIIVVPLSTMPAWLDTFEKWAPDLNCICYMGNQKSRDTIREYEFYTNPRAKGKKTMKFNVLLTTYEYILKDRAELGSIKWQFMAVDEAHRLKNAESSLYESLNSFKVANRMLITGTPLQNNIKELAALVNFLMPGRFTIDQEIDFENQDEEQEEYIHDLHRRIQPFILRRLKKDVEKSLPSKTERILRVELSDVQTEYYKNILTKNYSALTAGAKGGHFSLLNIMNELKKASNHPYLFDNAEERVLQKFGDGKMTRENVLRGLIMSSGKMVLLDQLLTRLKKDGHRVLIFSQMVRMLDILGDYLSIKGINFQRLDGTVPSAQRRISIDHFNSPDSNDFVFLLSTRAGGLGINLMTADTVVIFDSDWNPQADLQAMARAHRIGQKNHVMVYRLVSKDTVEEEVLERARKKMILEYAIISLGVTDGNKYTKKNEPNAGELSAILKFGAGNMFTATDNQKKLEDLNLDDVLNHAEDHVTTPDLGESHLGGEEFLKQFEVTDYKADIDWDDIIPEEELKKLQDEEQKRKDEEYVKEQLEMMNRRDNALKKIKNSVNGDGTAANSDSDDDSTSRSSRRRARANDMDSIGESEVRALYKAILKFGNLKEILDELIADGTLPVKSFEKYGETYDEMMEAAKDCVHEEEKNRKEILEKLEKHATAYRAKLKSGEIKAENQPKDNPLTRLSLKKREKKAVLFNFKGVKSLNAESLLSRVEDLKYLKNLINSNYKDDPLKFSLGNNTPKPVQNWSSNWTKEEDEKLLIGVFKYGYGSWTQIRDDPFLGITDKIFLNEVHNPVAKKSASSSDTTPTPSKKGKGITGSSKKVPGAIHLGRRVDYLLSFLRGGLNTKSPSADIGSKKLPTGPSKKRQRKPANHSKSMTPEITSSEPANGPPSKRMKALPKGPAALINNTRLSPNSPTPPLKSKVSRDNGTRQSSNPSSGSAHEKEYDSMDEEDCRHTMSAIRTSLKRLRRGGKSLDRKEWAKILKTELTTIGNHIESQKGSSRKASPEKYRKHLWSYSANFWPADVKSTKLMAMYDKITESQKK
Sequence of Sialic acid-binding Ig-like lectin 9 (Homo sapiens) (Q9Y336 whole entry): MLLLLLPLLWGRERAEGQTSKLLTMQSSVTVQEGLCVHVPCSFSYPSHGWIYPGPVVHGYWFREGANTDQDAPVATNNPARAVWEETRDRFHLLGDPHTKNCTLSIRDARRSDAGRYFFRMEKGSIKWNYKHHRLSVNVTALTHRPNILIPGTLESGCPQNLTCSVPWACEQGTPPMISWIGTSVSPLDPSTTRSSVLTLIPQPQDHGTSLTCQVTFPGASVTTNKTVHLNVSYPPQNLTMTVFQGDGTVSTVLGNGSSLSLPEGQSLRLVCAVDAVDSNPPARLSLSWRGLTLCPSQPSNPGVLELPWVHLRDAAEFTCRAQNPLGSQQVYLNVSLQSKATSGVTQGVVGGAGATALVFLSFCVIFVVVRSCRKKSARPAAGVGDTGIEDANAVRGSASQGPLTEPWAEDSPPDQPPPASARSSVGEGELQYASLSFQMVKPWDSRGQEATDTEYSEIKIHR
Sequence of Protein translocase subunit SecA (Escherichia coli (strain K12)) (P10408 whole entry): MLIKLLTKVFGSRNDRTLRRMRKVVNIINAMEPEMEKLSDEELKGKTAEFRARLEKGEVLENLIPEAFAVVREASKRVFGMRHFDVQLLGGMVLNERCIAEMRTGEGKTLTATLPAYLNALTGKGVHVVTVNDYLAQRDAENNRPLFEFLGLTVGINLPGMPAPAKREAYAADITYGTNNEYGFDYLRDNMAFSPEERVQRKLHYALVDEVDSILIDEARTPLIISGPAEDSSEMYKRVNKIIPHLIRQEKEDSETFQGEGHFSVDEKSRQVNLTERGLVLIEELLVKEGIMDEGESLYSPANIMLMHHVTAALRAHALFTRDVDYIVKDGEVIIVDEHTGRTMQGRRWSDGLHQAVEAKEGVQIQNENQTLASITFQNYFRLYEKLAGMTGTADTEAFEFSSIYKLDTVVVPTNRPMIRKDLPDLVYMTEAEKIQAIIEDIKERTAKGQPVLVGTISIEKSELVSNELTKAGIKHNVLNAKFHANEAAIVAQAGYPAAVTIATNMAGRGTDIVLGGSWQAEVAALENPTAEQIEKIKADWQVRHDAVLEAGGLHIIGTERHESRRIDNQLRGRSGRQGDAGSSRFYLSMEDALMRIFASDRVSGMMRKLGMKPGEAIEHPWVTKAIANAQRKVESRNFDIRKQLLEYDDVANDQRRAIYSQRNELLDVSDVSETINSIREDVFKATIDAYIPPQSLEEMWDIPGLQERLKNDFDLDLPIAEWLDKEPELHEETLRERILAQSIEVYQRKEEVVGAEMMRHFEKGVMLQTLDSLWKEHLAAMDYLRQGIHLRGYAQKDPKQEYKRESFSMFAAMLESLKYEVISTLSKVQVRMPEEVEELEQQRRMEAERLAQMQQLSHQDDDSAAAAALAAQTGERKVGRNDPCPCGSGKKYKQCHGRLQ

In the case of `CC[C@H](C)Nc1nccc(-c2cnc3sc(C)c(C)n3c2=O)n1`, the Percent Effect is -6.51% in [1]; 0% in [2]; 0.241% in [3]; -3.61% in the test on Trypanosoma cruzi; -3.55% in test [4]; 12.6% in [5]. For the same molecule, the Percent Effect was 15.3% in the test listed under Homo sapiens, -3.68% in test [6], -10.3% in test [7] and -9.65% in [8].

Consider `CC(C)OCCN(C)C(C)c1cccc(S(N)(=O)=O)c1` (stereo not given), for which the Percent Effect was -5.89% in test [1]; 7.79% in test [2]; -5.22% in test [3]; -3.36% with Trypanosoma cruzi; 2.66% in [4]; 1.05% in test [5]. Further, the Percent Effect in the test filed under Homo sapiens was 15.1%; in test [6], -1.96%; in [7], -2.35%; in [8], -1.17%.

In the case of `CN(C)CC(=O)N1CCC2(CC(=O)N(c3cccc(C#N)c3)C2)C1` (stereo not given), the Percent Effect in [1] was -7.09%; in [2], 6.49%; in [3], -3.56%; in the test on Trypanosoma cruzi it was -4.58%; in test [4], -5.67%; in test [5] it was 13%. In addition, the Percent Effect in the test listed under Homo sapiens is 3.5%; in [6], 2.63%; in test [7], 5.13%; in [8] it was -1.61%.

On to `O=C(c1ccnnc1)N1CCC2(CC1)CC(N1CCOCC1)C2`, for which the Percent Effect was 0.141% in [1]; 14.3% in test [2]; -2.15% in test [3]; -2.25% with Trypanosoma cruzi; 5.48% in [4]; 13.8% in test [5]. Further, the Percent Effect in the test listed under Homo sapiens is 22.2%; in [6], 4.83%; in [7], 2.5%; in test [8], -8.83%.

Consider `CCC1CN(C(=O)c2ccccc2N2CCCC2)CCN1C(C)C` (stereo not given), for which the Percent Effect is -7.26% in test [1]; 5.41% in test [2]; -0.153% in test [3]; -4.75% in the test with Trypanosoma cruzi; -5.94% in [4]; 5.31% in [5]. Moreover, the Percent Effect is -3.97% in the test filed under Homo sapiens, 3.72% in [6], -7.32% in [7] and -5.34% in test [8].

In the case of `COc1ccc(-c2nc(CN3CCc4c(ncn4C)C3)cs2)cc1`, the Percent Effect is -0.999% in [1]; -12.8% in [2]; -13.6% in test [3]; 3.66% in the test on Trypanosoma cruzi; 0.41% in [4]; 13.4% in [5]. For the same molecule, the Percent Effect is 18.6% in the test listed under Homo sapiens, 18.7% in [6], 22.9% in test [7] and 4.88% in test [8].

`CCc1nccn1-c1cncc(C2CCCN2Cc2ccc(F)cc2)n1` (stereo not given): the Percent Effect in [1] is -7.77%; in [2] it was 4%; in test [3], 1.71%; in the test with Trypanosoma cruzi it was 1.97%; in test [4], 0.443%; in test [5], -0.328%. In addition, the Percent Effect was 35.7% in the test filed under Homo sapiens, 4.23% in test [6], 5% in test [7] and -27.1% in [8].

On to `CN(C)CC(=O)N1C[C@H]2CCC[C@@]2(COc2ccccn2)C1`, for which the Percent Effect in test [1] is -8.78%; in test [2] it was 1.3%; in [3], 1.97%; in the test on Trypanosoma cruzi it was -2.82%; in test [4] it was -4.86%; in test [5], 11.9%. In addition, the Percent Effect in the test filed under Homo sapiens was 7.53%; in test [6], -0.526%; in test [7], 5.13%; in test [8] it was -0.114%.

`O=C(N1CCC(Nc2cccnn2)CC1)C1(c2ccc(F)cc2)CC1`: the Percent Effect is -2.8% in test [1]; 7.79% in [2]; 9.36% in test [3]; -1.68% with Trypanosoma cruzi; -2.25% in test [4]; 1.4% in test [5]. Further, the Percent Effect in the test listed under Homo sapiens is 10.5%; in test [6], 4.9%; in test [7], 9.41%; in test [8] it was -1.2%.

As to `Fc1cccc(-c2nc(CN3CCn4c(nnc4C4CC4)C3)co2)c1`, the Percent Effect in test [1] was 2.37%; in test [2], 0%; in test [3], -4.75%; with Trypanosoma cruzi, -5.42%; in test [4] it was 1.33%; in test [5], 8.4%. Also, the Percent Effect in the test listed under Homo sapiens was 19%; in [6], 0.526%; in test [7] it was 7.69%; in test [8], -19%.

On to `CCCNC(=O)c1cc2c(c3ccccc3n2C)n1C(=O)N(C)C`, for which the Percent Effect in test [1] is -4.26%; in test [2] it was -1.3%; in test [3], 2.88%; with Trypanosoma cruzi, -5.16%; in test [4] it was 1.22%; in [5] it was 9.62%. Moreover, the Percent Effect in the test listed under Homo sapiens was -12.8%; in [6] it was 2.63%; in test [7], 5.13%; in test [8] it was -7.15%.

Values taken from ChEMBL document CHEMBL3988442, “University of Dundee, Small-Polar-MMV Screening Library” (2021).
